# Lassa entry inh = qHTS for Inhibitors of binding or entry into cells for Lassa Virus. hit rate 1.2% among 300,000. Lassa virus pseudotype entry inhibition, cell reporter. Potency, µM (titrated, usually from 37.9 µM), without a hit: at the top dose activity change, negative = inhibition, most hits filed as inhibitors; calls by dose curve; tested in HEK293 cells; also: potency is read from the fitted curve at half-maximal effect; % is scaled to controls: 0 for no effect and ±100 for the full control effect; nearly all actives have a fitted effect of over 50% in size
# HCV inh = qHTS Assay for Inhibitors of Hepatitis C Virus (HCV) | Huh7.5.1 HCVcc-Cre infection, luciferase reporter, 44 h | Potency, µM (doses to about 41.8 µM), for the others: at the top dose activity change, negative = inhibition, most hits filed as inhibitors | hit rate 3.4% among 340,000 | AID 651820, 2012; active = well fitted inhibition curve with a large enough effect; inconclusive = small, poorly fitted or top-dose-only effect, or another doubt; inactive = no such curve, though single readings can be large or run the other way; also: potency is read from the fitted curve at half-maximal effect; % is scaled to controls: 0 for no effect and ±100 for the full control effect
#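 A cell-based infection assay in which seeded cells (1,000 per well) receive test compound after 4 h, are inoculated with HCVcc-Cre at approximately 0.5 moi, and are incubated 44 h before luminescence detection.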
# HCMV inh = qHTS Assay for inhibitors of the human cytomegalovirus (HCMV) | activity change, negative = inhibition, % at 57.5 µM | HFF cells, HCMV-luciferase reporter, 72 h; stronger effect = lower value | hit rate 4.5% among 410,000; in the data active = activity change below about -60%; inconclusive = no clear call, values can overlap the other calls; inactive = above about -39%; also: % is scaled to controls: 0 for no effect and ±100 for the full control effect
#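 Steps: HFFs plated, 16 h 37C; compounds added; HCMV-luciferase added to MOI 1 PFU/cell; 72 h 37C; OneGlo reagent, 5 min room temperature; luminescence read, normalized to controls.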
# FMDV antiviral = High Throughput Screening for Foot and Mouth Disease Virus Antivirals; Potency, µM (top dose mostly 57.9 µM), inactives show at the top dose activity change, negative = inhibition, hits mostly inhibitors; hit rate 1.2% among 410,000; FMDV antiviral cell-based qHTS; AID 1159524, 2015; calls by dose curve; tested in HEK293T cells; also: read-out not given here; potency is read from the fitted curve at half-maximal effect; % is scaled to controls: 0 for no effect and ±100 for the full control effect; nearly all actives have a fitted effect of over 45% in size
# Marburg entry inh = qHTS for inhibitors of binding or entry into cells for Marburg Virus. Marburg virus pseudotyped entry inhibition, cell reporter. Potency, µM (doses to about 37.8 µM), for inactives: top-dose activity change, negative = inhibition, hits mostly inhibitors. hit rate 1.8% among 300,000. AID 540276, 2011; calls by dose curve; tested in HEK293 cells; also: potency is read from the fitted curve at half-maximal effect; % is scaled to controls: 0 for no effect and ±100 for the full control effect
# SARS PLpro yeast = qHTS of Yeast-based Assay for SARS-CoV PLP. S. cerevisiae expressing SARS-CoV PLpro, growth rescue. Potency, µM (top dose mostly 32.9 µM), for inactives: at the highest dose activity, positive = growth rescue, hits mostly activators. hit rate 0.19% among 330,000. AID 485353, 2010; calls by dose curve; also: potency is read from the fitted curve at half-maximal effect; 0% is about no effect; nearly all actives have a fitted effect of over 55% in size
# * marks the source's active call; other numbers are inactive results; ? = inconclusive; · = no result given; ! = a repeat was not active; [ ] = dose if it differs, or a comment. Most compounds without a hit are left out; they make up all but 8% or so of the library.
SMILES,Lassa entry inh,HCV inh,HCMV inh,FMDV antiviral,Marburg entry inh,SARS PLpro yeast
CC(C)Oc1ccc(CNC(=O)CN2C(=O)CCn3nc(-c4cn(C)c5ccccc45)cc32)cc1,4.7%[46.1 µM],·,30.7,-6.5%,·,·
CC1CCCN(C2=NC(=O)/C(=C/c3cn(-c4ccccc4)nc3-c3cccc(S(=O)(=O)N(C)C)c3)S2)C1 (centres undefined),-14.1%,?,-13.6,4.2%,5.0%,2.0%
O=C(O)c1cccc2c1NC(C(=O)O)C1CC(Sc3ccccc3[N+](=O)[O-])C(Cl)C21 (centres undefined),-13.6%,-7.8%,6.5,-25.6%,14.2%,15.4%
O=C(CN1CCN(c2ccccc2O)CC1)Nc1cc(S(=O)(=O)N2CCCC2)ccc1Cl,·,11.2µM*,-15.7,-21.5%,·,-5.7%
O=C(N/N=C/C1=C(N2CCOCC2)C(=C\c2ccccc2)/CC1)Nc1ccccc1,-5.2%,?,-70.9*,-1.5%,?,4.3%
O=C(NCc1ccc(F)cc1)C1CCN(C(=O)c2ccc(-n3ccc4ccccc43)s2)CC1,?,·,-9.9,-27.9%,·,·
O=C(c1cnccn1)N1CC(=O)N2[C@@H](CO)[C@H](c3ccc(Br)cc3)[C@@H]2C1,·,·,-22.9,·,·,·
CCCCn1c(NC(=O)c2ccco2)c(C(=O)OCC)c2nc3ccccc3nc21,-9.0%,-15.1%,-69.0*,·,-24.8%,1.1%
O=C(Nc1ccc(Oc2cccnc2)cc1)C1CCN(Cc2cc(Cl)ccc2O)CC1,·,?,-82.8*,7.94µM*,·,15.9%
COc1cccc(NC(=O)c2oc3ccccc3c2NC(=O)Cc2cccc(C)c2)c1,2.8%[46.1 µM],·,21.1,0.0%,-26.8%[46.1 µM],·
Cc1ccc(CC(=O)Nc2ncc([N+](=O)[O-])s2)cc1,·,-4.9%,36.6,62.1%,·,-3.0%
CS(=O)(=O)Nc1ccc(N2CCN(c3ccc(C(F)(F)F)cn3)CC2)nc1,4.9%,11.2µM*,?,?,-21.5%,-0.1%
C(=C\c1nnc2c3ccccc3ncn12)/c1ccccc1,?,?,?,-5.3%,?,-9.7%
C/C(=N\OC(=O)c1c(-c2ccccc2Cl)noc1C)c1ccncc1,?,-11.0%,-1.0,?,?,1.8%
Cc1cccc(C)c1-n1nnnc1C(=O)c1cccnc1,·,·,21.9,·,·,·
Cc1ccc(C)c(S(=O)(=O)NCCOc2nc(NC(C)C)nc(NC(C)C)n2)c1,-14.8%,-28.8%,1.8,·,?,0.8%
CCc1cc(C(=O)NCc2c(C)ncc3c2CCN(C(=O)C2=CCCC2)C3)no1,·,·,·,-7.2%,·,·
N#Cc1ccc(-c2cccnc2)nc1SCc1ccc(Cl)c(Cl)c1,-0.5%,11.2µM*,-35.5,-26.4%,-0.8%,?
CCCCN1C(=O)C(O)(CC(=O)c2ccco2)c2cc(Br)ccc21 (centres undefined),?,21.0%,-74.6*,-6.7%,?,0.6%
CC(=O)c1cccc(NS(=O)(=O)c2ccc(-c3cnc(C4CC4)o3)cc2)c1,·,?,-85.4*,-14.5%,·,3.9%
CC(=O)c1ccc2c(c1)C1C(Cl)C(Sc3ccccc3[N+](=O)[O-])CC1C(C(=O)O)N2 (centres undefined),0.8%,35.5µM*,-16.8,-23.0%,0.1%,-5.5%
S=C(NC1CCCCC1)N1CCOCCOCCN(C(=S)NC2CCCCC2)CCOCCOCC1,?,-17.4%,-78.0*,-13.3%,?,-1.1%
O=c1[nH]c(/C(Cl)=C/c2c(F)cccc2Cl)nc2cc(Cl)ccc12,-0.6%,-26.3%,-35.8,-9.6%,-7.7%,?
CC(=O)Nc1ccc(NC(=O)C2CCN(c3ccc(C(F)(F)F)cn3)CC2)cc1,9.6%[46.1 µM],12.6µM*,-67.2*,-27.2%,-9.0%[46.1 µM],-0.8%
CN(C(=O)Cn1nnc(-c2ccc(S(C)(=O)=O)cc2)n1)c1ccccc1,-1.5%[46.1 µM],·,?,-12.2%,6.2%[46.1 µM],·
SMILES,Lassa entry inh,HCV inh,HCMV inh,FMDV antiviral,Marburg entry inh,SARS PLpro yeast
CCOc1ccc(NC(=O)Cn2cc(C(=O)c3ccccc3)c(=O)c3cc4c(cc32)OCCO4)cc1,-9.8%[46.1 µM],·,-104.3*,?,?,·
Cc1oc2c(c1C(=O)c1ccccc1)C(=O)C(=O)c1ccccc1-2,10µM*,10µM*,-102.9*,?,?,-40.1%
COc1cccc(-c2nc(Oc3cc(C)cc(C)c3)c3ccccc3n2)c1O,·,5.7%,·,·,·,16.6%
COCCn1c(=O)[nH]c2cc(C(=O)N3CCN(c4ccc(F)cc4)CC3)ccc2c1=O,5.3%[46.1 µM],·,-4.0,-2.7%,17.7%[46.1 µM],·
CC1Cc2cc(S(=O)(=O)CCC(=O)Nc3ccc(OC(F)(F)F)cc3)ccc2N1C(=O)C1CC1 (centres undefined),-4.9%[46.1 µM],·,?,?,·,·
O=C(CSc1ccc(Cl)cc1)Nc1cc(-c2nc3ncccc3o2)ccc1Cl,·,12.9%,20.4,·,·,-0.7%
CCc1ccc(/C=C2/C(=O)N(c3ccccc3)C(=S)N2CC(=O)OC)s1,?,?,-0.7,-11.1%,?,-12.0%
CN(CCOc1ccc(Cl)cc1)C(=O)c1ccccc1SCC(=O)N1CCCC1,·,10µM*,?,?,·,1.6%
CCOC(=O)c1ccc(Nc2cc(C)nc(-c3ccccc3)n2)cc1,·,?,-76.4*,-22.2%,·,-2.3%
CCOc1ccc(NCc2cccn2-c2nnc(N3CCC(C(=O)NCCCN4CC(C)CC(C)C4)CC3)s2)cc1 (centres undefined),-29.8%,?,-85.3*,0.0%,?,-14.5%
Cc1cccc(N2CCN(Cc3nc(-c4ccccc4Cl)oc3C)CC2)n1,-14.9%[46.1 µM],?,-17.9,-7.4%,?,-3.0%
Cc1c(C(=O)NCCc2ccccc2)oc2ccccc12,?,5.7%,121.0,16.9%,6.31µM*,-2.2%
COc1ccc(-[n+]2c(-c3ccccc3)cc(-c3ccccc3)cc2-c2ccccc2)cc1,·,?,-97.3*,3.16µM*,·,9.5%
COc1ccc(CNC(=O)C(=O)NCC(c2cccs2)S(=O)(=O)c2cccs2)cc1 (centres undefined),-18.1%[46.1 µM],·,11.1,?,·,·
O=C(Nc1ccc(NC(=O)c2ccccc2F)cn1)c1ccco1,?,-1.1%,30.0,-43.5%,3.98µM*,-6.7%
CCCCOc1ccc(CCN)cc1Cl,5.6%,?,-60.2*,30.8%,?,-12.2%
O=C(CSc1ccsc1[N+](=O)[O-])N1CCN(c2ccccn2)CC1,-3.3%,-25.3%,-67.8*,-5.9%,?,-0.7%
CCN(C#N)c1nc(N(C)C)nc(N(C)C)n1,-4.3%,10µM*,-11.7,-0.3%,19.2%,-2.2%
Cc1ccc(NC(=O)CSc2nc(C)c(Cc3ccccc3)c(=O)[nH]2)cc1,5.4%,6.6%,-63.8*!,-18.1%,0.7%[46.1 µM],-1.0%
C#CCCCON=C1C[C@@H](O)[C@H](O)[C@H]2[C@@H]3C(=O)N(c4ccc(F)cc4F)C(=O)[C@@H]3CC[C@H]12,·,·,·,·,-6.1%[14.2 µM],·
CCOC(=O)CC(=O)CSc1nc(CC)c(C)cc1C#N,17.3%,14.6%,-89.1*,11.0%,?,-1.7%
O=C(NCCCN1CCN(c2ccccc2F)CC1)c1cc2c(s1)-c1ccccc1OC2,·,·,?,0.9%,-24.7%[46.1 µM],·
Cc1ccc(/C=C/C(=O)NCc2cccs2)c(C)c1,?,6.3%,94.7,14.0%,?,-1.8%
